Screening results from PubChem BioAssay.
In the library only some 2.2% were active in any assay of this set; here they are far more common.
C2C12 statin – protects C2C12 myotubes from simvastatin toxicity. ATP luminescence, 48 h; scaled: DMSO 0, geranylgeraniol control 100. rescue of ATP level, % at 7.49 µM. 0.78% of 330,000 active. AID 602340;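 active = mean ATP rescue above about 67%, or every replicate alone reaching that limit, limit read from the data, passing the limit was not always enough; inconclusive = no clear call, values can overlap the other calls; inactive = mean under the limit and some replicate under it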;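 note: myotubes were challenged with 10 µM simvastatin during compound exposure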
miR122 inh – blocks miR-122 activity in Huh7 sensor cells; 0.3% of 340,000 active; activation (reporter increase), % at 12.5 µM; AID 602342; Huh7 miR-122 Renilla luciferase sensor, 48 h; neutral wells = 0, positive control = 100;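 active = mean replicate activation score at least 90 and every replicate individually at or above 90; inconclusive = only one of the two criteria met; inactive = neither criterion met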;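 note: higher luciferase means less miR-122 activity so hits act as miR-122 inhibitors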
PvdQ acylase – blocks Pseudomonas aeruginosa PvdQ acylase activity; 0.063% of 340,000 active; purified PvdQ acylase, fluorescence plate reader; inhibition, % at 10 µM; AID 488965; in the data active = inhibition above about 30%, passing the limit was not always enough; inconclusive = no clear call, values can overlap the other calls;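 note: 0% = vehicle neutral wells and 100% = reference inhibitor wells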
PGC1a acetyl inh – PGC1a acetylation modulation, inhibitor mode | U2OS PGC1a acetylation, AlphaScreen anti-acetyl-lysine; with virally co-expressed GCN5 acetyltransferase | inhibition, % at 15.6 µM | 0.17% of 350,000 active | AID 651687;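 active = every replicate shows inhibition of at least 40%; inconclusive = mean inhibition at least 40% but some replicate below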;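 note: 0% = neutral control wells and 100% = positive control wells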
DENV2 CPE – DENV2-induced cell death inhibition; 1.7% of 350,000 active; AID 651640; DENV2-infected cells, cytopathic effect rescue, plate reader; CPE inhibition, % at 9.99 µM; in the data active = CPE inhibition above about 20%, passing the limit was not always enough; inconclusive = no clear call, values can overlap the other calls; tested in BHK-21 cells;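 note: 0% = median of neutral control wells and 100% = median of positive control wells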
Numbers without * were called inactive; ? = inconclusive; / = no result shown; [ ] = another dose, or the depositor's remark.

SMILES	C2C12 statin	miR122 inh	PvdQ acylase	PGC1a acetyl inh	DENV2 CPE
Cc1ccc(C(=O)c2cncc(Br)c2)cc1	5	-3	-7	?	/
O=C(NCC[C@@H]1CC[C@@H](NC(=O)C2CCCCC2)[C@@H](CO)O1)c1cnccn1	-1	/	/	-9	-5
CCCCNC(=O)C[C@@H]1C[C@@]2(C(=O)OC)CCCCC=C2N(CCC2=CCCCC2)C1=O	/	/	/	/	80*
CCCc1nc2c(=O)n(C)c(=O)nc-2n(C)n1	-224	-22	14	75*	-15
C[C@@H]1CCCCO[C@H](CN(C)S(=O)(=O)c2cn(C)cn2)[C@H](C)CN([C@H](C)CO)C(=O)c2cc(NS(=O)(=O)c3ccc(Cl)cc3)ccc2O1	/	-3[16.7 µM]	/	9	-2
O=C(C[C@H]1C(=O)N(Cc2ccccc2)C[C@@H]1Cc1ccccc1)Nc1ccc(Br)cc1	25	20	/	/	26*
CCOc1cc(C(=O)Nc2cc(C)ccc2OC)ccc1OCC(=O)N1CCCCC1	115*	-7	7	-9	/
O=C(C[C@H]1CC[C@H](NC(=O)c2ccc3c(c2)OCO3)[C@@H](CO)O1)NCc1ccc(F)cc1	-2	/	/	11	9
COc1ccc(CCN2CC(C(=O)NCCc3cn[nH]c3)CCC2=O)cc1 (stereo not given)	/	/	1	/	88*
C[C@H](CO)N1C[C@H](C)[C@H](CN(C)Cc2ccc(C(F)(F)F)cc2)Oc2ccc(NC(=O)C3CCCCC3)cc2C1=O	/	-3[16.7 µM]	/	0	-8
CCCNC(=O)C(=O)c1cccn1-c1ccsc1C(=O)OC	119*	-1	1	5	/
O=C(C[C@@H]1C[C@H]2c3cc(NC(=O)NC4CCCCC4)ccc3O[C@H]2[C@@H](CO)O1)NCc1ccncc1	8	0[16.7 µM]	/	-2	-12
O=C(Nc1ccc(F)cc1)Nc1ccc2c(c1)[C@@H]1C[C@H](CC(=O)N3CCCCC3)O[C@@H](CO)[C@@H]1O2	4	5[16.7 µM]	/	-6	-3
C[C@@H]1CCCCO[C@H](CN(C)S(=O)(=O)c2ccc(Cl)cc2)[C@@H](C)CN([C@@H](C)CO)C(=O)c2cc(NC(=O)CCC(F)(F)F)ccc2O1	/	-9[16.7 µM]	/	13	15
Cc1noc(C)c1NC(=O)N(C)C[C@@H]1OCc2ccccc2-c2ccccc2C(=O)N([C@H](C)CO)C[C@H]1C	/	/	/	8	2
CCCNC(=O)C[C@@H]1CC[C@@H]2[C@H](COC[C@H](O)CN2C(=O)c2cccnc2)O1	-6	-6[16.7 µM]	/	0	-4
C[C@H](CO)N1C[C@H](C)[C@@H](CN(C)Cc2ccc(C(F)(F)F)cc2)Oc2ccc(NC(=O)Cc3cn(C)c4ccccc34)cc2CC1=O	115*	-3[16.7 µM]	/	-13	12
CCN(C(=O)c1cnc(N2CCN(c3ncccn3)CC2)c2ccccc12)c1cccc(Cl)c1	110*	-7	-12	-9	/
O=C(Nc1ccccn1)c1cccc(S(=O)(=O)N2CCOCC2)c1	-8	160*	-12	-11	/
Cc1ccc(CC(=S)N2CCOCC2)cc1	124*	0	-3	14	-5
Cc1cccc(-c2noc(Cc3ccc(Cl)cc3)n2)c1	121*	-4	-11	-3	/
Cc1ccc2c(c1)N(CCCC(=O)NCc1ccc3c(c1)OCO3)C(=O)CO2	0	-6	-4	-37	92*
O=C(Cc1cccc([N+](=O)[O-])c1)Nc1ccc(C(=O)N2CCCCC2)cc1	9	-3	-13	/	81*
CS(=O)(=O)Nc1ccc2c(c1)[C@H]1C[C@@H](CC(=O)NCCc3ccccc3)O[C@H](CO)[C@H]1O2	0	-6[16.7 µM]	/	-5	-3
Cc1nc2ccc(S(=O)(=O)NCC(=O)N3CCCC(C)C3)cc2s1 (stereo not given)	106*	1	-3	-1	/
SMILES	C2C12 statin	miR122 inh	PvdQ acylase	PGC1a acetyl inh	DENV2 CPE
Cc1ccc(S(=O)(=O)N[C@H]2CC[C@H](CCn3cc(C4(O)CCCC4)nn3)O[C@H]2CO)cc1	3	/	/	-8	5
O=C(C[C@H]1CC[C@H]2[C@@H](COC[C@@H](O)CN2Cc2ccc(Oc3ccccc3)cc2)O1)N1CCCCC1	?	-11[16.7 µM]	/	-7	24*
CCOc1ccc(C(=O)N/N=C(\c2ccccc2)c2ccccn2)cc1	/	3	-16	80*	/
CO[C@@H]1CN(C)C(=O)c2cc(NC(=O)C3CC3)ccc2OC[C@@H](C)N(CC2CCCC2)C[C@@H]1C	-1	5[16.7 µM]	/	-21	-1
O=C1[C@@H](Oc2ccccc2)[C@@H](c2ccncc2)N1c1ccncc1	9	8	-6	1	28*
COCCOCCn1c(CCCO)nc2ccccc21	82*	-4	0	6	/
CN1CCN(C(=O)C[C@H]2CC[C@H](NC(=O)Nc3ccccc3F)[C@@H](CO)O2)CC1	-16	/	/	-2	4
C[C@H]1CN([C@@H](C)CO)C(=O)c2ccccc2-c2ccccc2CO[C@H]1CN(C)Cc1ccccc1C(F)(F)F	/	/	/	-6	21*
C[C@H](CO)N1C[C@H](C)[C@@H](CN(C)S(=O)(=O)c2ccccc2)Oc2ccc(N(C)C)cc2CC1=O	-6	2[16.7 µM]	/	5	0
O=C(/C=C/c1cccs1)N1CCCC1	3	/	-6	/	2
O=C(Cc1cccnc1)N1CC2(C1)[C@H](c1ccccc1)[C@H](CO)N2C(=O)C1CCC1	/	/	/	/	0
Cn1cccc1-c1cc(C(=O)N/N=C/c2ccc([N+](=O)[O-])cc2)[nH]n1	-63	/	1	/	3
CCN(CC(=O)Nc1c(C(=O)OC)[nH]c2ccccc12)c1ccc2c(c1)OCO2	4	-14	-10	-11	/
O=P(OC1CCCCC1)(OC1CCCCC1)C(O)c1ccccc1 (stereo not given)	4	147*	-13	5	/
COC(=O)C[C@@H]1CC[C@H]2[C@H](COc3ccc(NC(=O)c4ccc(C(F)(F)F)cc4)cc3C(=O)N2C)O1	-6	4[16.7 µM]	/	-9	-5
COCC(=O)N(C)C[C@H]1Oc2ncc(-c3ccc(C#N)cc3)cc2C(=O)N([C@@H](C)CO)C[C@H]1C	24	-2[16.7 µM]	/	5	-3
C[C@@H]1CN([C@@H](C)CO)C(=O)c2cc(NC(=O)Cc3cn(C)c4ccccc34)ccc2O[C@H]1CN(C)C(=O)NC1CCCCC1	15	10[16.7 µM]	/	3	24*
CC(C)NC(=O)N(C)C[C@H]1OCCCC[C@H](C)Oc2ccc(NS(=O)(=O)c3ccc(F)cc3)cc2C(=O)N([C@@H](C)CO)C[C@H]1C	/	-12[16.7 µM]	/	1	-8
